CSC inhib – cancer stem cell inhibition; AID 2717; 1.1% of 300,000 active; cancer stem cell-like cells viability, luminescence; inhibition, % at 7.5 µM; in the data active means inhibition above about 75%; inconclusive means no clear call, values can overlap the other calls; tested in HMLE shEcad cells
PP5 primary – PP5 (human) phosphatase inhibition; P53041; purified PP5c, OMFP substrate fluorescence; inhibition, % at 6.7 µM; 0.18% of 320,000 active; AID 1987;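 active means inhibition above the campaign's mean inhibition across all tested compounds plus 3 SD, cut at about 9.5% in these data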
Mdm2-MdmX inh – inhibitors of human Mdm2/MdmX interaction; O15151+Q00987; SaOS-2 split-luciferase Mdm2/MdmX complementation, luminescence; inhibition, % at 8 µM; 3% of 330,000 active; AID 485346;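 active means inhibition of at least 50% at 8 µM in the primary screen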
Calb FLC – C. albicans growth modulation with fluconazole | C. albicans CaCi-2 (fluconazole-resistant clinical isolate) + fluconazole, Alamar Blue growth, 48 h | 0.57% of 300,000 active | AID 1979 | growth inhibition, % (no concentration beside the values);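 active means growth inhibition above about 58% in most replicates, limit read from the data, passing the limit was not always enough; inconclusive means exactly half the replicates above a set limit; inactive means most replicates below a set limit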;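 further: all wells also contain fluconazole at 8 µg/ml as a sub-toxic cotreatment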
Beta cell apopt – beta cell apoptosis inhibition | 0.8% of 300,000 active | INS-1E cytokine-induced death, ATP luminescence, 48 h; percent of positive-control rescue, neutral wells zero | protection from apoptosis, % (concentration not given with the values);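 active means Every replicate reaches about 75%, or at least half do and their mean reaches it too, limit read from the data; inconclusive means At least half of replicates reach the limit but their mean does not; inactive means Under half of replicates reach the limit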;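 further: higher means more ATP so stronger rescue from cytokine killing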
PP1 counter – counter-screen for PP5 inhibitors: inhibitors of human PP1-alpha; P62136; purified PP1alpha, OMFP fluorescence; inhibition, % at 6.7 µM; 0.9% of 320,000 active;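 active means inhibition above the mean inhibition of all tested compounds plus 3 SD, computed separately for each screening campaign, cut at about 15% in these data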
Target sequence (P62136 whole entry, looked up): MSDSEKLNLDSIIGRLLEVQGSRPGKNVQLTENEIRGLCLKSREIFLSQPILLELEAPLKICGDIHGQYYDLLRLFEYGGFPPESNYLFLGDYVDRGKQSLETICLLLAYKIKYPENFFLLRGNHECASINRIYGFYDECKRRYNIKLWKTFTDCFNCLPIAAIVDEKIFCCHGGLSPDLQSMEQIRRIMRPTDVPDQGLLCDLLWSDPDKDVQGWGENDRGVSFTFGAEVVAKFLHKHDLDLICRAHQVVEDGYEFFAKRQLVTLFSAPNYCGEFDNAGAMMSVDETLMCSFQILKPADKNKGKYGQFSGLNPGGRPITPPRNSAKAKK
PP1 confirm – confirmation of human PP1 phosphatase inhibitors; 52% of 1,900 active; shares compounds with PP1 counter; purified PP1alpha, OMFP substrate fluorescence; inhibition, % at 6.7 µM;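 active means mean PP1 inhibition above a set limit taken from the earlier primary screen, cut at about 15% in these data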
PP5 counter – inhibits human PP5 phosphatase in PP1 counter-screen. 4% of 1,900 active. inhibition, % at 6.7 µM. shares compounds with PP1 counter. purified PP5c, OMFP fluorescence. AID 2360;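 active means mean PP5 inhibition over triplicate wells above about 9.5% taken from the earlier PP1 screen, limit read from the data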
A number is an active result; 0 = inactive; ? = inconclusive; - = not tested or not shown. Only some compounds are listed: those with a hit (about 4.9% of all), similar ones and a draw of the others.

SMILES	CSC inhib	PP5 primary	Mdm2-MdmX inh	Calb FLC	Beta cell apopt	PP1 counter	PP1 confirm	PP5 counter
O=C(Nc1nnc(-c2ccccn2)o1)c1cccc(Cl)c1	0	0	0	0	0	25	0	0
O=C(O)c1cc(-c2ccc(Cl)c(Cl)c2)n(-c2ccc(F)cc2)n1	0	0	0	0	0	53	49	0
CCCCc1cc(=O)oc2cc(OCc3nn[nH]n3)ccc12	0	0	0	0	0	0	-	-
CCOC(=O)CCNC(=O)N1CCCC(CNS(=O)(=O)c2cccs2)C1 (stereo not drawn)	0	0	0	0	0	0	-	-
O=C(COC(=O)COc1cccc(Br)c1)Nc1c(Cl)cccc1Cl	0	0	0	0	0	0	-	-
COCCN(C(=O)COC(=O)C1CC1)c1c(N)n(Cc2ccccc2)c(=O)[nH]c1=O	0	0	0	0	-	0	-	-
CC(OC(=O)c1ccc(NC(=O)CC#N)cc1)C(=O)Nc1ccc(Oc2ccccc2)cc1 (stereo not drawn)	0	0	0	0	0	20	0	0
CC1(C)CC(=O)c2c(O)cc(OCC(=O)N3CCN(c4ccccc4)CC3)cc2O1	0	0	0	0	0	20	0	0
COc1ccccc1NC(=O)c1c(Nc2ccccc2F)sc(C(=O)Nc2cccc(Cl)c2)c1N	83.1	0	0	0	0	22.1	0	0
O=P(O)(O)CP(=O)(O)O	-	0	0	-	-	25	38	0
Cc1ccc(C)c(S(=O)(=O)NCCN2CCOCC2)c1	0	0	0	0	0	0	-	-
CC1CCCN(CC(=O)Nc2cc(S(=O)(=O)N3CCOCC3)ccc2N2CCCC2)C1 (stereo not drawn)	-	0	0	-	0	0	-	-
O=C(COC(=O)/C=C/c1ccccc1)Nc1nnc(-c2ccccc2)o1	0	0	0	0	0	24	30	0
CN1CCCN(S(=O)(=O)c2ccc(O)c(C(=O)O)c2)CC1	0	0	0	0	0	0	-	-
COc1ccccc1NC(=O)Cc1nnc(SCC(=O)NC2CCCC2)n1C	0	0	0	0	0	0	-	-
Cc1ccc(NS(=O)(=O)c2cc([N+](=O)[O-])ccc2NNC(=S)Nc2cccc(Cl)c2)c(C)c1	100	0	-	0	0	26	29	0
Cc1ccc(S(=O)(=O)NCC(C)n2nc(C)cc2C)cc1 (stereo not drawn)	0	0	0	0	0	0	-	-
CN(C(=O)COC(=O)c1nc(Cl)c(Cl)c(Cl)c1Cl)C1CCS(=O)(=O)C1 (stereo not drawn)	-	-	-	0	-	-	-	-
COc1cccc(-c2cc3nc(-c4ccccc4)cc(=O)n3[nH]2)c1	?	0	0	0	0	20.6	23.0	0
Cc1cc(N2C(=O)C(O)=C(C(=O)c3ccc(C)o3)C2c2ccc([N+](=O)[O-])cc2)no1 (stereo not drawn)	0	0	0	0	0	18	0	0
CCOc1cc2c(cc1OCC)C(c1ccc(OC)c(OC)c1)N(c1ccc(C(=O)O)cc1)C(=O)C2 (stereo not drawn)	0	0	0	0	0	0	-	-
C/C(=N\NC(=O)COc1ccc(C)cc1Br)c1cc([N+](=O)[O-])cs1	0	0	0	0	0	22.0	23.5	0
Cc1cc(/C=N/NC(N)=S)c(C)n1-c1cccc(Cl)c1	0	0	0	104.0	0	60.1	0	0
C/C(=N/NC(=O)c1cc2ccccc2cc1O)C1C(=O)c2ccccc2C1=O	0	0	0	0	0	24	17	0
N#Cc1c(SCC(=O)Nc2nncs2)sc2c(O)cc(=O)[nH]c12	0	0	0	0	0	42	0	0
SMILES	CSC inhib	PP5 primary	Mdm2-MdmX inh	Calb FLC	Beta cell apopt	PP1 counter	PP1 confirm	PP5 counter
COc1cc(C(C#N)N2CCC(c3ccccc3)=N2)ccc1O (stereo not drawn)	0	0	0	0	0	0	-	-
COc1ccc(OC)c(C2C(C(=O)c3ccc(C)o3)=C(O)C(=O)N2c2cc(C)on2)c1 (stereo not drawn)	0	0	0	0	0	0	-	-
S=c1[nH]nc(-c2cc(-c3ccccc3)n[nH]2)n1/N=C/c1ccc(Br)s1	0	0	0	0	0	28	33	0
COc1ccc(S(=O)(=O)N2CCOC2CNC(=O)C(=O)NCCN2CCOCC2)cc1 (stereo not drawn)	0	0	0	0	0	0	-	-
O=C(Nc1nnc(-c2ccncc2)o1)c1ccccc1	0	0	0	0	0	0	-	-
CC(=O)Nc1ccc(C(=O)Cn2c3[n+](c4c(F)c(F)ccc42)CCCCC3)cc1	0	0	0	0	0	0	-	-
COc1cc(OC)cc(C(=O)Nc2ccc(-c3nc4ccccc4o3)cc2)c1	0	0	0	0	0	0	-	-
CC(C)C(=O)NNC(=O)c1csc(-c2cccs2)n1	0	0	0	0	0	0	-	-
CN(C)/C=N/c1ncn(-c2ncc(C(F)(F)F)cc2Cl)n1	0	0	0	0	0	0	-	-
Cc1cccc(CSc2ccc3nnc(-c4ccccn4)n3n2)c1	0	0	0	0	0	18.8	0	0
O=C(CSc1nnc(-c2ccc(O)cc2)n1Cc1ccco1)c1cccs1	0	0	0	0	0	29.7	0	0
C=C(C)C(=O)Nc1cccc(C2=NOC3(C2)C[C@H](C(N)=O)N(C(=O)CC#N)C3)c1 (stereo partly drawn)	0	0	0	0	0	37	0	0
CC1CC(C)CN(S(=O)(=O)c2ccc(C(=O)Nc3nnc(C4CC4)o3)cc2)C1 (stereo not drawn)	0	0	0	0	0	19	27	0
CCCCC(CC)C(=O)Nc1cc(C(=O)NCc2ccc(C)cc2)ccc1N1CCC2(CC1)CC(c1ccccc1)=NO2 (stereo not drawn)	0	0	0	0	0	19	0	0
O=C(N/C(=C/c1cccc([N+](=O)[O-])c1)C(=O)N1CCCCCC1)c1cccs1	0	0	0	0	0	0	-	-
Cc1oc(-c2ccc(Cl)cc2)cc1-c1nn2c(-c3ccoc3C)nnc2s1	-	0	0	0	0	24.2	19.0	0
O=C(N/N=C/c1ccc2c(c1)OCO2)c1ccc(NC(=O)c2ccc(F)cc2)cc1	0	0	0	0	0	19	30	0
O=C(COc1ccccc1)Nc1nnc(-c2ccccc2Cl)o1	0	0	0	0	0	23	20	0
COc1cc(NC(=O)c2cc(S(=O)(=O)N3CCCCC3)c[nH]2)cc(OC)c1	0	0	0	0	0	17.6	0	0
CC(C)(C)c1nc(-c2ccccc2)nc2c1OCCC2	0	0	0	0	0	0	-	-
COc1ccccc1C1=NOC(C)(c2nnc(-c3cccc(Cl)c3)o2)C1 (stereo not drawn)	0	0	0	0	0	0	-	-
